This is a sample that favours compounds with a hit; in the whole collection about 3% have one here.
ABHD5 PLIN5 PPI = ABHD5-PLIN5 protein interaction inhibition | Split G. princeps luciferase complementation, luminescence, 4 h | inhibition, % at 4 µM | actives 0.78% (n = 360,000);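 active = inhibition above the mean inhibition across every tested compound plus 3 SD, cut at about 22% in these data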
Target sequence (Q00G26 whole entry, looked up): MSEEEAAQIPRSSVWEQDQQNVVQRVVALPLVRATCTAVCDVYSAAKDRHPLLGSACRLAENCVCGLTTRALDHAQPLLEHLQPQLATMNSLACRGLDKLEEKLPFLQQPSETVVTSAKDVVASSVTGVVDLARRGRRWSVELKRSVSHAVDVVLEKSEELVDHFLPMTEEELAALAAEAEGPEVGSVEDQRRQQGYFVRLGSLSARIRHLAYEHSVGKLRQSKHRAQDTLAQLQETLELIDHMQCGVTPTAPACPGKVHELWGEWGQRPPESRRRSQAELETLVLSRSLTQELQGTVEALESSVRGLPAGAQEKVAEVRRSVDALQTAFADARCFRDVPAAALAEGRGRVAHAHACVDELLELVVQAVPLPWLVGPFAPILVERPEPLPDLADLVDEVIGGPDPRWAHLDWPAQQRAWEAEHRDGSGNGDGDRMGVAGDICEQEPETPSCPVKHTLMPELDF
Target sequence (Q8WTS1 whole entry, looked up): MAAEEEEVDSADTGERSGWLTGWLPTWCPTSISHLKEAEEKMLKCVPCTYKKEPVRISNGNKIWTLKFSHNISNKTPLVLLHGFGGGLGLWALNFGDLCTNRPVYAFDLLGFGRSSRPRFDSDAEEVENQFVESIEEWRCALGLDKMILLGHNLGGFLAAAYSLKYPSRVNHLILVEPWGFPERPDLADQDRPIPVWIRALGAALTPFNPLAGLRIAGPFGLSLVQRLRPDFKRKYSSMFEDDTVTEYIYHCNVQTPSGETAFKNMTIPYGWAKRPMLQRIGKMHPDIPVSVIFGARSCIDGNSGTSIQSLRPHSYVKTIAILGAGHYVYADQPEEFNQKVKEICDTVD
Shn3 3UTR inh = inhibitors of Schnurri-3 3'UTR reporter in osteoblasts; Clone20 osteoblast Shn3 3'UTR firefly luciferase, 24 h; inhibition, % at 12.5 µM; actives 0.52% (n = 360,000); AID 588674;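 active = mean inhibition of at least 75% with every replicate also reaching 75%; inconclusive = mean inhibition at least 75% but some replicate below; inactive = mean inhibition below 75%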
EWS-Fli inh = inhibitors of EWS/Fli oncoprotein transcriptional activity; A673 NR0B1-luciferase reporter, viability-normalised; inhibition, % at 12.6 µM; actives 0.67% (n = 350,000); AID 651661;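 active = mean inhibition of at least 50% after viability correction, with every replicate also passing that limit; inconclusive = mean reaches 50% but only one of two replicates passes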;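 note: firefly luciferase signal divided by Alamar Blue viability fluorescence both relative to DMSO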
Peg3 promoter = inhibitors of Peg3 promoter; AID 588405; inhibition, % at 20 µM; actives 1.7% (n = 360,000); HeLa PEG-Prom luciferase reporter, luminescence, overnight;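 active = inhibition of at least 50% at 20 µM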
PAX8 inh HTS = PAX8 transcriptional activity inhibition. inhibition, % at 12.6 µM. actives 1.2% (n = 360,000). RMG-I TPO-luciferase reporter, SteadyGlo, 24 h;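 active = mean replicate inhibition at least 60% with every replicate also reaching 60%; inconclusive = only one of the two criteria is met; inactive = mean below 60% and not all replicates reaching 60%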;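 note: luciferase light reporting Pax8 driven TPO promoter activity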
TRPM1 prom inh = reduces MITF-dependent TRPM1 promoter luciferase signal | SK-MEL-5 TRPM1 promoter luciferase, 24 h | inhibition, % at 12.5 µM | actives 0.83% (n = 330,000) | AID 488899;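 active = mean inhibition across replicates of 60% or more, whatever share of single replicates reaches that level; inconclusive = some that reach 60%, reason not given; inactive = mean inhibition across replicates below 60%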
Hits are given with their value; - = inactive; ? = inconclusive; . = no result given.

SMILES | ABHD5 PLIN5 PPI | Shn3 3UTR inh | EWS-Fli inh | Peg3 promoter | PAX8 inh HTS | TRPM1 prom inh
COc1ccccc1NC(=O)Nc1nc(C(N)Cc2ccc(Cl)cc2)cs1 (stereo not given) | - | - | - | 106 | - | .
CN1c2ccc(-c3cccc(C#N)c3)cc2[C@H]2[C@H](CCN2C(=O)C2CCC2)[C@H]1CO | . | . | - | . | - | .
COc1cc(C2c3cc4c(cc3OC(Nc3ccc(C(=O)O)cc3)C2C)OCO4)cc(OC)c1OC (stereo not given) | - | - | 52 | - | - | -
CCC(=O)N1CC2(C1)[C@@H](c1ccccc1)[C@@H](CO)N2Cc1cc(F)ccc1F | . | . | - | . | . | .
CC[n+]1ccccc1/C=C1\Sc2ccc(C)cc2N1C | - | - | 55.0 | - | - | -
O=C(N/N=C/c1sc(=O)n(Cc2ccc(Br)cc2)c1Cl)c1ccco1 | - | - | . | 83.5 | - | -
Cn1c(/C=C/c2ccc([N+](=O)[O-])o2)nc2ccccc2c1=O | - | 96.5 | . | 110.5 | . | 84.5
COc1ccc(S(=O)(=O)N(C)C[C@@H]2OCCCC[C@H](C)Oc3ccc(NC(=O)C4CCCCC4)cc3C(=O)N([C@H](C)CO)C[C@@H]2C)cc1 | . | . | - | . | - | .
COc1ccc(NC(=O)CCc2nnc3ccc(NCc4ccco4)nn23)cc1 | - | - | - | - | - | -
COCC(=O)N1CC2(C1)[C@H](c1ccc(-c3ccccc3)cc1)[C@H](CO)N2C(C)=O | . | . | - | . | . | .
COc1ccc(S(=O)(=O)N(C)C[C@@H]2Oc3c(NC(=O)NC4CCCCC4)cccc3C(=O)N([C@@H](C)CO)C[C@@H]2C)cc1 | . | . | - | . | . | .
COc1ccc(Cc2nnc(N/N=C/c3ccc(Br)cc3)[nH]c2=O)cc1OC | - | . | - | - | - | -
CC(C)CC#Cc1cnc2c(c1)C(=O)N([C@H](C)CO)C[C@@H](C)[C@H](CN(C)C(=O)c1ccc3c(c1)OCO3)O2 | . | . | - | . | . | .
CC(C)C(=O)Nc1ccccc1Cc1ccccc1 | - | - | - | - | - | -
C[C@@H]1CCCCO[C@H](CN(C)Cc2ccccc2)[C@@H](C)CN([C@H](C)CO)C(=O)c2cc(NC(=O)CCC(F)(F)F)ccc2O1 | . | . | - | . | - | .
COc1cccc(C(=O)N2C[C@@H]3[C@H](c4ccccc42)[C@H](CO)N3C(C)=O)c1 | . | . | - | . | - | .
COc1ccc(OC)c(NC(=O)Nc2nc(C(N)CCc3ccccc3)cs2)c1 (stereo not given) | - | - | - | 100 | - | .
Cc1ccsc1/C=C/c1ccc2cccc(O)c2n1 | - | - | . | 80 | . | -
N#C[C@H]1[C@@H](c2ccccc2)[C@H](CO)N1C(=O)Nc1cccc(F)c1 | . | . | - | . | - | .
Cc1noc(C)c1S(=O)(=O)Nc1ccc2c(c1)C(=O)N([C@H](C)CO)C[C@H](C)[C@@H](CN(C)C(=O)CCC(F)(F)F)OCCCC[C@@H](C)O2 | . | . | - | . | - | .
COc1cc2ccccc2cc1C(=O)Nc1ccc(N2CCN(C(=O)C(C)C)CC2)cc1 | - | - | - | 77 | - | -
O=C(O)C[C@H]1CC[C@H](NC(=O)Nc2cc(F)ccc2F)[C@@H](CO)O1 | . | . | - | . | - | .
C=CCn1c(O)c(C2=c3ccccc3=NC2=O)sc1=Nc1ccc(O)cc1 | - | - | - | 63.5 | - | -
COc1ccc(CC(N)c2csc(NC(=O)c3cccs3)n2)cc1 (stereo not given) | - | - | - | - | - | .
CO[C@@H]1CN(C)C(=O)c2ccc(NC(=O)NC(C)C)cc2OC[C@H](C)N(C)C[C@H]1C | . | . | - | . | . | .
SMILES | ABHD5 PLIN5 PPI | Shn3 3UTR inh | EWS-Fli inh | Peg3 promoter | PAX8 inh HTS | TRPM1 prom inh
C=CCOc1ccc(/C=C\c2nc(O)c([N+](=O)[O-])c(=O)[nH]2)cc1OCC | - | - | - | - | - | -
COc1cccc(S(=O)(=O)Nc2ccc3c(c2)OC[C@@H](C)NC[C@@H](C)[C@@H](OC)CN(C)C3=O)c1 | . | . | - | . | . | .
CC(C)CC(N)c1csc(NC(=O)c2cc(C(C)(C)C)nn2Cc2ccccc2)n1 (stereo not given) | - | 96.9 | ? | 111.5 | - | .
CCCNC(=O)N1CCC2(CC1)CN(C(=O)c1cccnc1)[C@H](CO)c1[nH]c3cc(OC)ccc3c12 | . | . | - | . | . | .
COc1ccc(NC(=O)CCOc2cc(C)ccc2C)cc1S(=O)(=O)N1CCCCC1 | - | 93 | - | - | - | -
Cc1cc(C)nc(Sc2nc(Nc3ccccc3)nc(Sc3nc(C)cc(C)n3)n2)n1 | - | - | . | - | 61.2 | -
Cc1cc(Nc2cccc(Cl)c2)nc(NCc2ccccc2)n1 | 22 | 87 | - | - | - | -
Cc1ccc(C(NC(=O)C2CCCCC2)c2c(O)ccc3ccccc23)cc1 (stereo not given) | - | - | - | 54 | - | -
Oc1ccc2c(c1)oc1cc(O)ccc12 | - | - | . | - | . | -
COc1ccc(S(=O)(=O)Nc2ccc3c(c2)C(=O)N([C@H](C)CO)C[C@H](C)[C@H](CN(C)S(=O)(=O)c2cccs2)OCCCC[C@H](C)O3)cc1 | . | . | - | . | - | .
CN1CCN(Cc2nc3ccccc3c(=O)n2Cc2nc(-c3cccc([N+](=O)[O-])c3)cs2)CC1 | - | - | - | 50 | - | -
COc1ccc(S(=O)(=O)N2c3ccccc3OCC2C(C)(C)C)cc1 (stereo not given) | - | - | 58 | - | - | -
Cc1ccc(S(=O)(=O)N(C)C[C@H]2OCCCC[C@H](C)Oc3ccc(NS(=O)(=O)c4ccc(Cl)cc4)cc3C(=O)N([C@@H](C)CO)C[C@H]2C)cc1 | . | . | - | . | - | .
Cc1ccc(C(C2=C(O)CC(C)(C)CC2=O)C2C(=O)CC(C)(C)CC2=O)s1 (stereo not given) | - | - | . | - | - | -
C=C[C@]1(C)C=C2CC[C@H]3[C@@](C)(CCC[C@@]3(C)C(=O)O)[C@@H]2CC1 | - | - | . | - | . | -
C[C@H]1CCCCO[C@H](CN(C)S(=O)(=O)c2ccc(F)cc2)[C@@H](C)CN([C@@H](C)CO)C(=O)c2cc(NS(=O)(=O)c3ccc(Cl)cc3)ccc2O1 | . | . | - | . | 89 | .
O=C(NCC1CCCCC1)[C@@H]1N[C@@H]2c3ccc(C4=CCCCC4)c(=O)n3C[C@@H]2[C@H]1CO | . | . | - | . | . | .
O=C(NCCC1=CCCCC1)c1coc(=O)c(Br)c1 | - | - | . | 81 | . | -
COc1cc2c(cc1NC(=O)c1cc(-c3cccnc3)nc3ccc(C)cc13)oc1ccccc12 | - | - | - | 63 | . | -
COc1ccc(NC(=O)C(=O)NCC2CCCN2S(=O)(=O)c2ccc(C)cc2)cc1 (stereo not given) | - | - | 56.4 | - | 104.2 | 71.8
CCOc1ccc(NC(=O)C[n+]2ccc(N(C)C)cc2)cc1 | - | - | - | - | - | -
Cc1nn(-c2ccccc2)c(Cl)c1C(=O)NC1CCCCC1 | - | - | - | - | - | -
